Here are results for ten compounds from PubChem BioAssay (NCI).

Among the test systems are NCI-H226 lung; NCI-H322M lung; HOP-62 NSCLC; NCI-H460 lung; HOP-92 NSCLC; NCI-H522 lung; A549/ATCC NSCLC; 786-0 renal; COLO 205 colon; DU-145 prostate; K-562 leukemia; MALME-3M melanoma; MDA-MB-231 breast; RXF 393 renal; SF-268 CNS; SF-295 CNS; SF-539 CNS; UACC-257 melanoma; M14 melanoma.
Test in all cases: NCI-60 one-dose screen, 48 h (100 = growth as untreated, 0 = no growth, -100 = all killed)
Holding throughout (conditions): 10 µM unless noted

Molecules are shown by their SMILES. The panel holds about 83,000 compounds, 20% with a hit somewhere; the sample as a whole holds those more often.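 Compound tested at a single concentration for 48 hours in 96-well plates; a percent growth value below 10 was scored as active.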 Unmarked numbers belong to inactive results. The source made the active and inactive calls.

In the case of `COc1ccc(C2CC(c3ccc4ccccc4c3)=NN2c2nc(O)c(C3=c4cc(OC)ccc4=NC3=O)s2)cc1` (centres undefined), the growth in the assay on NCI-H226 lung is -70.6% (active); with NCI-H322M lung, -17% (active); in the assay with HOP-62 NSCLC it was -60.7% (active); in the assay with NCI-H460 lung it was -39.8% (active); in the assay with HOP-92 NSCLC it was -67.7% (active); with NCI-H522 lung, -74.1% (active). Besides, the growth is -72.4% (active) in the assay with A549/ATCC NSCLC; -73.3% (active) in the assay on 786-0 renal; -73.3% (active) in the assay with COLO 205 colon; 1.32% (active) with DU-145 prostate; 0.0361% (active) in the assay on K-562 leukemia; -61.7% (active) in the assay with MALME-3M melanoma. The growth with MDA-MB-231 breast was -54.7% (active); with RXF 393 renal it was -66.3% (active); in the assay with SF-268 CNS, -32.5% (active); with SF-295 CNS it was -59% (active); in the assay on SF-539 CNS, -27.9% (active); with UACC-257 melanoma, -52.5% (active). Moreover, in the assay on M14 melanoma, the growth was -67.1% (active).
Take `O=C(COc1cccc(/C=C2\Oc3ccccc3C2=O)c1)c1ccc([N+](=O)[O-])cc1`: the growth is 85.8% in the assay with NCI-H226 lung; 115% with NCI-H322M lung; 103% in the assay on HOP-62 NSCLC; 95.7% with NCI-H460 lung; 57% in the assay on NCI-H522 lung; 90% in the assay with A549/ATCC NSCLC. Further, the growth is 102% in the assay on 786-0 renal; 107% with COLO 205 colon; 111% in the assay on DU-145 prostate; 70.7% in the assay on K-562 leukemia; 108% in the assay with MALME-3M melanoma; 72.6% with MDA-MB-231 breast. Also, the growth is 97.6% in the assay on RXF 393 renal; 96.2% with SF-268 CNS; 197% with SF-295 CNS; 97.4% in the assay with SF-539 CNS; 97.6% in the assay on UACC-257 melanoma; 100% in the assay on M14 melanoma.
For `CCOc1ccc(S(=O)(=O)Nc2ccc3c(c2)N(S(=O)(=O)CC)CCC3)cc1`, the growth in the assay on NCI-H226 lung was 87%; in the assay on NCI-H322M lung, 86.8%; in the assay with HOP-62 NSCLC it was 69.9%; with NCI-H460 lung, 52.6%; in the assay with HOP-92 NSCLC, 86.1%; in the assay with NCI-H522 lung it was 68.4%. Besides, the growth was 84.3% in the assay with A549/ATCC NSCLC; 96% with 786-0 renal; 62.6% with COLO 205 colon; 89.6% in the assay with DU-145 prostate; 71.6% in the assay with K-562 leukemia; 100% with MALME-3M melanoma. Besides, the growth with MDA-MB-231 breast was 88.7%; in the assay with RXF 393 renal, 86.2%; with SF-268 CNS it was 74.1%; with SF-295 CNS, 59.2%; in the assay with SF-539 CNS, 61.6%; in the assay on UACC-257 melanoma, 85.4%. For the same compound, the growth in the assay with M14 melanoma was 107%.
Take `Cc1ccc(-c2cc(-c3ccc(C)cc3)nc(NCCNc3ccnc4cc(Cl)ccc34)n2)cc1`: the growth in the assay on NCI-H226 lung was -59.2% (active); in the assay on NCI-H322M lung, 14.9%; with HOP-62 NSCLC, -7.66% (active); with NCI-H460 lung, -68.8% (active); in the assay with HOP-92 NSCLC, -33.9% (active); with NCI-H522 lung it was -63.6% (active). For the same compound, the growth was -56.5% (active) with A549/ATCC NSCLC; -91.4% (active) in the assay with 786-0 renal; -85.8% (active) with COLO 205 colon; -26.4% (active) in the assay on DU-145 prostate; -14.4% (active) in the assay with K-562 leukemia; -81.4% (active) in the assay on MALME-3M melanoma. For the same compound, the growth is -89.1% (active) in the assay on MDA-MB-231 breast; -70.4% (active) in the assay on RXF 393 renal; -21.9% (active) with SF-268 CNS; -76.3% (active) in the assay with SF-295 CNS; -80.6% (active) with SF-539 CNS; -60.9% (active) in the assay on UACC-257 melanoma. The growth with M14 melanoma is -88.8% (active).
As to `O=C1/C(=C/c2ccc(OCc3ccccc3)cc2)Oc2cc(OCCN3CCCCC3)ccc21`, the growth in the assay on NCI-H226 lung was 89.6%; with NCI-H322M lung it was 97.9%; in the assay with HOP-62 NSCLC, 95.7%; in the assay on NCI-H460 lung, 70.3%; in the assay on HOP-92 NSCLC, 70.9%; in the assay with NCI-H522 lung, 87.5%. The growth with A549/ATCC NSCLC was 80.1%; with 786-0 renal, 69%; with COLO 205 colon, 105%; in the assay on DU-145 prostate, 91.9%; with K-562 leukemia it was 9.17% (active); with MALME-3M melanoma, 67.8%. The growth in the assay on MDA-MB-231 breast was 80.9%; in the assay with RXF 393 renal, 60.8%; in the assay on SF-268 CNS it was 77.4%; in the assay with SF-295 CNS it was 92.9%; with SF-539 CNS, 69.5%; in the assay on UACC-257 melanoma it was 90%. In addition, the growth in the assay on M14 melanoma was 60.8%.
In the case of `COc1ccc(OC)c(NC=O)c1`, the growth with NCI-H226 lung was 103%; with NCI-H322M lung, 111%; in the assay with HOP-62 NSCLC it was 98.1%; with NCI-H460 lung it was 105%; with HOP-92 NSCLC it was 101%; with NCI-H522 lung, 103%. For the same compound, the growth is 105% in the assay with A549/ATCC NSCLC; 104% in the assay with 786-0 renal; 108% in the assay on COLO 205 colon; 105% in the assay with DU-145 prostate; 99.8% in the assay on K-562 leukemia; 107% in the assay with MALME-3M melanoma. For the same compound, the growth with MDA-MB-231 breast was 106%; with RXF 393 renal, 103%; with SF-268 CNS, 99.6%; in the assay on SF-295 CNS, 106%; in the assay on SF-539 CNS, 103%; in the assay with UACC-257 melanoma, 102%. In the assay on M14 melanoma, the growth is 103%.
For the compound `CCn1cc(-c2ccnc(NCCNS(=O)(=O)c3ccc(Br)cc3)c2)c(-c2cccc(OC)c2)n1`, the growth in the assay with NCI-H226 lung was 72.9%; in the assay with NCI-H322M lung, 85.3%; in the assay with HOP-62 NSCLC, 81.4%; in the assay on NCI-H460 lung, 78.4%; in the assay on HOP-92 NSCLC, 51.1%; in the assay on NCI-H522 lung, 56.7%. Besides, the growth in the assay on A549/ATCC NSCLC was 62.4%; in the assay with 786-0 renal, 71.3%; in the assay with COLO 205 colon, 93.5%; in the assay on DU-145 prostate, 84.7%; in the assay with K-562 leukemia, 42.1%; in the assay on MALME-3M melanoma it was 70.9%. The growth with MDA-MB-231 breast was 80.8%; in the assay with RXF 393 renal it was 99.8%; with SF-268 CNS, 71.5%; in the assay with SF-295 CNS, 95.4%; in the assay on SF-539 CNS, 78.3%; in the assay with UACC-257 melanoma, 89.8%. In addition, the growth in the assay on M14 melanoma was 83.3%.
Consider `c1ccc2c(c1)CN(CCCN1CCOCC1)C2`, for which the growth is 96.2% in the assay with NCI-H226 lung; 99.7% in the assay with NCI-H322M lung; 103% with HOP-62 NSCLC; 103% in the assay with NCI-H460 lung; 126% in the assay with HOP-92 NSCLC; 98.3% in the assay on NCI-H522 lung. Further, the growth in the assay on A549/ATCC NSCLC is 96.8%; in the assay with 786-0 renal, 102%; in the assay with COLO 205 colon, 108%; in the assay on DU-145 prostate, 107%; in the assay on K-562 leukemia, 104%; in the assay with MALME-3M melanoma, 99.7%. The growth with MDA-MB-231 breast is 107%; in the assay with RXF 393 renal, 117%; with SF-268 CNS, 103%; with SF-295 CNS, 97.9%; in the assay with SF-539 CNS it was 98.9%; in the assay on UACC-257 melanoma it was 93.9%. Further, the growth in the assay with M14 melanoma was 97%.
Turning to `CN(C)Cc1ccc[nH]1`, the growth in the assay with NCI-H226 lung is 93.3%; in the assay with NCI-H322M lung it was 130%; in the assay on HOP-62 NSCLC, 117%; with NCI-H460 lung, 103%; in the assay with HOP-92 NSCLC it was 103%; in the assay with NCI-H522 lung, 67.6%. In addition, the growth in the assay with A549/ATCC NSCLC was 99.4%; with 786-0 renal, 107%; with COLO 205 colon, 101%; in the assay with DU-145 prostate it was 115%; in the assay on K-562 leukemia, 113%; in the assay with MALME-3M melanoma it was 126%. Further, the growth in the assay on MDA-MB-231 breast was 77.6%; in the assay with RXF 393 renal, 95.3%; in the assay with SF-268 CNS it was 103%; in the assay on SF-295 CNS it was 90.1%; in the assay on SF-539 CNS, 92.3%; in the assay with UACC-257 melanoma, 0.0923% (active). The growth with M14 melanoma is 93.2%.
In the case of `CCCCCCCCCCCCCC[n+]1cccc(C(N)=O)c1`, the growth in the assay on NCI-H226 lung was 13.8%; in the assay on NCI-H322M lung, 16.8%; in the assay with HOP-62 NSCLC, 17.1%; in the assay on NCI-H460 lung, 14.8%; in the assay with HOP-92 NSCLC, -26.8% (active); in the assay on NCI-H522 lung, -35.3% (active). The growth is 69.5% with A549/ATCC NSCLC; -40% (active) in the assay on 786-0 renal; -66.8% (active) in the assay with COLO 205 colon; 27.8% in the assay with DU-145 prostate; 9.03% (active) in the assay with K-562 leukemia; -33.9% (active) with MALME-3M melanoma. The growth with MDA-MB-231 breast is -22.9% (active); in the assay on RXF 393 renal, -41.4% (active); in the assay on SF-268 CNS, -24.2% (active); with SF-295 CNS it was -30.9% (active); with SF-539 CNS, -5.92% (active); in the assay with UACC-257 melanoma, 24.3%. Also, the growth in the assay on M14 melanoma is -38.8% (active).
